Measurements: the supplement of paper PMC11732987, “Enantioselective OTUD7B fragment discovery through chemoproteomics screening and high-throughput optimisation” (Communications Chemistry, 2025)

How the values were obtained:
Assay in all cases: log2 ratio of Biotin-Ahx-Ub-VS probe labelling (fragment/DMSO); higher = less target engagement (more negative = stronger competition), active = hit call of the paper (q ≤ 0.05, log2 ratio ≤ -1)
Details in all cases: compound concentration: 200 uM; treatment time: 3 h
USP34 = USP34 (UniProt Q70CQ2)
Sequence of USP34 (Q70CQ2 whole entry, the tested form may be a part): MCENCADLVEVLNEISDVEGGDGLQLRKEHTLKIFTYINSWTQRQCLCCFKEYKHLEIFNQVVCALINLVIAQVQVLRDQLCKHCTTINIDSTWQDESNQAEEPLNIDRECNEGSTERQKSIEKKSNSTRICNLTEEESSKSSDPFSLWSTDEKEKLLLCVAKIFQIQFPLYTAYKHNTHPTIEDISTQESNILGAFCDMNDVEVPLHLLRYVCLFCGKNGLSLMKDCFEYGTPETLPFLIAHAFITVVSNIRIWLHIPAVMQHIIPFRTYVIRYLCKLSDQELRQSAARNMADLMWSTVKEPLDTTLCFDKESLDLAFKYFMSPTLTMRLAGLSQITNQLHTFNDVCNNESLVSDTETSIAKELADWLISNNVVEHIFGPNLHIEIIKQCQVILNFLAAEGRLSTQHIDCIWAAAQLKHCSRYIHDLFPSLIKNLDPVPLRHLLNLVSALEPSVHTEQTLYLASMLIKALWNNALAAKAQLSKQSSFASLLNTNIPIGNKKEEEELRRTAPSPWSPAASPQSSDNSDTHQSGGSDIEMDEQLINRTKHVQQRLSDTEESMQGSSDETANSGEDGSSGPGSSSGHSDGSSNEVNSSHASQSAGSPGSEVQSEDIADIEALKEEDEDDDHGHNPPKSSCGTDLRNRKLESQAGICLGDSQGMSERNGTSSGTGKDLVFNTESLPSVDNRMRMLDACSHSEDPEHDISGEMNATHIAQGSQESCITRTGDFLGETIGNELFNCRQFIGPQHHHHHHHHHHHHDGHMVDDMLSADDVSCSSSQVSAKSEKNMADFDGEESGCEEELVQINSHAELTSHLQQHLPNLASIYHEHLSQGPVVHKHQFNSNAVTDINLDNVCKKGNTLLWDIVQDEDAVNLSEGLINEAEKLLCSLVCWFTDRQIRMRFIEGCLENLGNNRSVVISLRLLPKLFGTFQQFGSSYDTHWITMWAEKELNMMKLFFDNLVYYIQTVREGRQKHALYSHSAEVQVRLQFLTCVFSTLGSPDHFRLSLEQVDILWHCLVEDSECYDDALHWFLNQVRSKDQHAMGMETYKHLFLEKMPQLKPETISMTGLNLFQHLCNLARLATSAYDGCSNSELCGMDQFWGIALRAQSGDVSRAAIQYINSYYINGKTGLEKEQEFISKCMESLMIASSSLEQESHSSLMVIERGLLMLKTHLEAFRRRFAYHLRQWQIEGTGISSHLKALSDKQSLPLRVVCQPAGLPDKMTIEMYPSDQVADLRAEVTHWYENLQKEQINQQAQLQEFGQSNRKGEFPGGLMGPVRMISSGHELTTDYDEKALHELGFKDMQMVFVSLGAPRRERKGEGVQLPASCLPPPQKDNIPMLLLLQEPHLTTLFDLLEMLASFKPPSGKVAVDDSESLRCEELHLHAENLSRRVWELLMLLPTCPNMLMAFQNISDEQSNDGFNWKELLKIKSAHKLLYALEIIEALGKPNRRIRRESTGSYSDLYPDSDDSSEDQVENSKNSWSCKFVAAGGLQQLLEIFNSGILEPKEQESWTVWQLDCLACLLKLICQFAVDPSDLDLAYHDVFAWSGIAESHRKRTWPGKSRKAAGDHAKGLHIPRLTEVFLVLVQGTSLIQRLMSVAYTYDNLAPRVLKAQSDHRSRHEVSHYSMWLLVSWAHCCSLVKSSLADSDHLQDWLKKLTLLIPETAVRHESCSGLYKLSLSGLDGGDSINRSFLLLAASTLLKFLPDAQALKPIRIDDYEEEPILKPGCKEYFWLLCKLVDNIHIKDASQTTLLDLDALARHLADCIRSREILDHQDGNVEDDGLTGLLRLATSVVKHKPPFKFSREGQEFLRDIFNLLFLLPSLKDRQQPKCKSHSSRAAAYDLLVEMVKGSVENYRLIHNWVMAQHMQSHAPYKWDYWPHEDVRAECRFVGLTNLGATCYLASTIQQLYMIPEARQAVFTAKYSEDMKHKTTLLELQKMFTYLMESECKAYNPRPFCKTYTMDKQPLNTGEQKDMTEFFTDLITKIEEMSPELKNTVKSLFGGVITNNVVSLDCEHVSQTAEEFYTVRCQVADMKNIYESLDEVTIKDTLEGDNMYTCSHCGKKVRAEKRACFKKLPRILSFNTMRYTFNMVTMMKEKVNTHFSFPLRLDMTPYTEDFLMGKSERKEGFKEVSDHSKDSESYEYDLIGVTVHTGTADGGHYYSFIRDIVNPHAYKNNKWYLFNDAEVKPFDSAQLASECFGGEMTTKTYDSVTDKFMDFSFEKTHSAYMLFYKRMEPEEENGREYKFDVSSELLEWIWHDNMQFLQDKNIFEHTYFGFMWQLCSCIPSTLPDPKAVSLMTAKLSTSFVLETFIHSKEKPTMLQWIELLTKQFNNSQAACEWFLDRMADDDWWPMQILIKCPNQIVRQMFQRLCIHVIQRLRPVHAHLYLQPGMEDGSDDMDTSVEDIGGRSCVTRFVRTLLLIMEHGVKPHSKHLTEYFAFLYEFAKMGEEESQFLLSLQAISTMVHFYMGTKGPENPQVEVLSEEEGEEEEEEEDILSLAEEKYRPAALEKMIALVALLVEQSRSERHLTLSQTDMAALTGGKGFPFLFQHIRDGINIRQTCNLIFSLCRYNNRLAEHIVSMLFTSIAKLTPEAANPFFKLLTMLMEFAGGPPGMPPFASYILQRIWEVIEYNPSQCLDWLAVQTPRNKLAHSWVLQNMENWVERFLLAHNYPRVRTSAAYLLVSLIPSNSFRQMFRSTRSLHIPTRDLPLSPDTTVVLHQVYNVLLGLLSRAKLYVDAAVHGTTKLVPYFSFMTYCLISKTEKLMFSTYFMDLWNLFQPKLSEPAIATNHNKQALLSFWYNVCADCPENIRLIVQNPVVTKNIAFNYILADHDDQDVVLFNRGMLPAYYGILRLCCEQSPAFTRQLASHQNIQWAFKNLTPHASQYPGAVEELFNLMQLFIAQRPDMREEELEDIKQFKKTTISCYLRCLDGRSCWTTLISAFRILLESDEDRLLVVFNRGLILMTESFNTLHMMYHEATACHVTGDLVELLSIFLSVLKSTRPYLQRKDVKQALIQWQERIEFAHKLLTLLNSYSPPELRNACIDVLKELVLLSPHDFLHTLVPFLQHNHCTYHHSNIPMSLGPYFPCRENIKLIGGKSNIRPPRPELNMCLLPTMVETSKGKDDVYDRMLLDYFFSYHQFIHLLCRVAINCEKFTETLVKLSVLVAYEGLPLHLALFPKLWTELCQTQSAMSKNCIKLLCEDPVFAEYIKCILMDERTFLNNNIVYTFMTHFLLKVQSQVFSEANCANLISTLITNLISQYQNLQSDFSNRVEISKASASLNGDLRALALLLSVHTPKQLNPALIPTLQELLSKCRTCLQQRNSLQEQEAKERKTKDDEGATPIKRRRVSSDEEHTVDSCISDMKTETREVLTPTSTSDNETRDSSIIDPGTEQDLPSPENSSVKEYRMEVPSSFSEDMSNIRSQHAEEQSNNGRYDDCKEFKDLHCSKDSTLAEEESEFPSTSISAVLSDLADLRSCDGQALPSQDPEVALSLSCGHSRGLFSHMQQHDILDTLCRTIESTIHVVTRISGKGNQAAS
Summary of the method: (§1)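 Triplicate samples of HEK293T lysate, 495 µg each, received fragment at 200 µM or vehicle for 3 h, followed by Biotin-Ahx-Ub-VS (0.5 µM final) for 1 h. After NeutrAvidin enrichment of labelled DUBs and LysC/trypsin digestion, peptides were run by diaPASEF LC-MS/MS. The values are average log2 fragment/vehicle ratios from global-median-normalised Spectronaut label-free quantities, tested by unpaired t-test on proteins having ≥2 unique peptides.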

USP36 = target: T1, USP36 (UniProt Q9P275)
T1 sequence (whole entry): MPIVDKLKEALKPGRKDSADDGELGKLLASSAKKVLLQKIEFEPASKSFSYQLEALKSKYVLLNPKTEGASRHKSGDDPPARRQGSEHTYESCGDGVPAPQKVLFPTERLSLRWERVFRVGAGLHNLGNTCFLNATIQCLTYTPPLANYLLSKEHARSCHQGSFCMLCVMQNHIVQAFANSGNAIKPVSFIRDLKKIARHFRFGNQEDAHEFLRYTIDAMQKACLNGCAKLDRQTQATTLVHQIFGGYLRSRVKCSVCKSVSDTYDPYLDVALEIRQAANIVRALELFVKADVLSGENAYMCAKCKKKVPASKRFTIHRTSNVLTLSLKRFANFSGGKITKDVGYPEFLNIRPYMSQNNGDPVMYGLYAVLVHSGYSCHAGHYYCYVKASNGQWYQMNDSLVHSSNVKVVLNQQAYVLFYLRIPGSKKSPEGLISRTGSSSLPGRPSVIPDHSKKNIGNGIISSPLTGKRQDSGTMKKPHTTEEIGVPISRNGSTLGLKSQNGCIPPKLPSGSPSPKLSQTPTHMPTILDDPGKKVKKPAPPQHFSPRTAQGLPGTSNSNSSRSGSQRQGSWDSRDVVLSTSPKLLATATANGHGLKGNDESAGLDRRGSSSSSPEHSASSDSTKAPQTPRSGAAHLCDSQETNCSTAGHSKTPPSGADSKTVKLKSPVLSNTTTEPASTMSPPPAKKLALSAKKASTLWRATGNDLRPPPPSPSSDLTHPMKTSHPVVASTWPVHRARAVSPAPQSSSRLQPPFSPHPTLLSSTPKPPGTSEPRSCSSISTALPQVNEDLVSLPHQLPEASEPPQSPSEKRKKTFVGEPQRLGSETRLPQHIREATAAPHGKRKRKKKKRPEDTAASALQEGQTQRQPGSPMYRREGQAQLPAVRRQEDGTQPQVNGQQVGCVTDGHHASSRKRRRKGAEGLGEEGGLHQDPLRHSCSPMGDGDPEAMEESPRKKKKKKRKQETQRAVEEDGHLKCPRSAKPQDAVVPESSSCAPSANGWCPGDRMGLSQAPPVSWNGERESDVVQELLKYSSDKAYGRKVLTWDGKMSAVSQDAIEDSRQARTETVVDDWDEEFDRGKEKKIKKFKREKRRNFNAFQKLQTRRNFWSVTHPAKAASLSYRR
Summary of the method: as §1

USP38 = target: T2, USP38 (UniProt Q8NB14)
T2 sequence (whole entry): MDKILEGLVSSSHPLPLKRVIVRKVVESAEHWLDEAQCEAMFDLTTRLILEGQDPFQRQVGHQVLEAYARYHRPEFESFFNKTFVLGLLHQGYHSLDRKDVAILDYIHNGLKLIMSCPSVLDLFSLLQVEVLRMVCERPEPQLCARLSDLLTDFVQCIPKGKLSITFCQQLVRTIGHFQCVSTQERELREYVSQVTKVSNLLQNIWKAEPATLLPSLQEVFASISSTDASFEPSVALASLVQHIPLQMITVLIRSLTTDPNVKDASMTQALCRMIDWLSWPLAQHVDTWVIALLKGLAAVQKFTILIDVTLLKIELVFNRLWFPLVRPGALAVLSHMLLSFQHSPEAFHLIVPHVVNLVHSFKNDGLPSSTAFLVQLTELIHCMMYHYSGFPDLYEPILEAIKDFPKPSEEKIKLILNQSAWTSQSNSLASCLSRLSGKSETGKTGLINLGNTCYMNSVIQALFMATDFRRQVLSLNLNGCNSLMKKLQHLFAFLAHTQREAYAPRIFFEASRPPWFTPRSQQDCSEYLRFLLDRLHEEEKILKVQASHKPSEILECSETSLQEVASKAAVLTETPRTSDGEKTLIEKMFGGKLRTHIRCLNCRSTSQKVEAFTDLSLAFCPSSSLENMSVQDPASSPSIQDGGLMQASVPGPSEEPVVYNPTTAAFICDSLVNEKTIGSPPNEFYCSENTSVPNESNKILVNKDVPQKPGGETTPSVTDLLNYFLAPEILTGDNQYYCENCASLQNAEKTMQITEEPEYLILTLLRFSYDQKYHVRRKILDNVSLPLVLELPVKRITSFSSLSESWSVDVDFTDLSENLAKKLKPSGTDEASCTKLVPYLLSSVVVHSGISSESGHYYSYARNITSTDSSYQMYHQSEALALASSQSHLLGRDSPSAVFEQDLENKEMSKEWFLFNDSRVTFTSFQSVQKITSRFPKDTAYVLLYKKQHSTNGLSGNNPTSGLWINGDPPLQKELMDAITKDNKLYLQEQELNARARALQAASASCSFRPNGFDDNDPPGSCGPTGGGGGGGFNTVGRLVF
Summary of the method: as §1

USP39 = target: T3, USP39 (UniProt Q53GS9)
T3 sequence (whole entry): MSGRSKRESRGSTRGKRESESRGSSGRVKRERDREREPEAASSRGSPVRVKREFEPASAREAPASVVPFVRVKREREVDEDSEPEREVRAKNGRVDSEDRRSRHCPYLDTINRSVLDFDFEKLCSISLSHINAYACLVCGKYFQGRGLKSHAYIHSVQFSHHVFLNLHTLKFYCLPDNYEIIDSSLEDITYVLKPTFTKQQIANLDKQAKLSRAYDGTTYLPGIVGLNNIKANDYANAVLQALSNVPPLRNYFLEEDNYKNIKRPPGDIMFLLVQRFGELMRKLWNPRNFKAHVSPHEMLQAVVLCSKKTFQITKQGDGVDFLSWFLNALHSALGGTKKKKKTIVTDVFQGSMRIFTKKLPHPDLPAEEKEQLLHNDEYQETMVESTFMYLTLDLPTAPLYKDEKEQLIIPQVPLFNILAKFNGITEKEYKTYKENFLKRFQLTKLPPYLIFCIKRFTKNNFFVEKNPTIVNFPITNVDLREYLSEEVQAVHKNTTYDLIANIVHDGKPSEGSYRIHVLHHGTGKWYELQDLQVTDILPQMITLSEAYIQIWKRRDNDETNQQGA
Summary of the method: as §1

USP4 = target: T4, USP4 (UniProt Q13107)
T4 sequence (whole entry): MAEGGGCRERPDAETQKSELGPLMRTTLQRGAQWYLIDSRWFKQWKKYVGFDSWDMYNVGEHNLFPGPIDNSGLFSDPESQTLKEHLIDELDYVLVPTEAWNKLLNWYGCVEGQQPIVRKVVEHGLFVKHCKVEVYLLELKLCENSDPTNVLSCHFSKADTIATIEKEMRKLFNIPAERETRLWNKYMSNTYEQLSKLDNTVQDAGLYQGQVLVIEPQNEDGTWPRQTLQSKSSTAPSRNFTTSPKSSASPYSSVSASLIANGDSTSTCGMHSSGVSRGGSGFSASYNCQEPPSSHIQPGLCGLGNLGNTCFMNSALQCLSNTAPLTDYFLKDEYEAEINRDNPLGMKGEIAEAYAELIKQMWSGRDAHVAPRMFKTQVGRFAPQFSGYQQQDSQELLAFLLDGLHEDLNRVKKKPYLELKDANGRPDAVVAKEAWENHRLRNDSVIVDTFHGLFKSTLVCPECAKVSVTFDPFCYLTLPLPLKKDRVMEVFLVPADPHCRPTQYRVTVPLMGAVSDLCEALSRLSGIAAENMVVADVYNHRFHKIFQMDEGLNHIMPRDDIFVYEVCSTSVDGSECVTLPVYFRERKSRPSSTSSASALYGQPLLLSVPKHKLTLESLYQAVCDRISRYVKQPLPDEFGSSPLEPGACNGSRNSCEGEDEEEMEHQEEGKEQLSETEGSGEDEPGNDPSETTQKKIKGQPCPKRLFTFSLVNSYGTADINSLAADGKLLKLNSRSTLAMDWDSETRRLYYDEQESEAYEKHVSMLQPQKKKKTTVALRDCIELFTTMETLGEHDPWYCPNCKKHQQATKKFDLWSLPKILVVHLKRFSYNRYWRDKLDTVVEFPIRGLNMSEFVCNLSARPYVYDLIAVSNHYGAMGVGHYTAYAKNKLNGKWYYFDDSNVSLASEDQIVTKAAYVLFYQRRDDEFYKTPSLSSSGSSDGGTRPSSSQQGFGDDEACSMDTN
Summary of the method: as §1

Measured: log2 ratio of Biotin-Ahx-Ub-VS probe labelling

C#Cc1cccc(NC(=O)CCl)c1
inactive: USP34 -0.135 | USP36 -0.00355 | USP38 -0.119 | USP39 0.046 | USP4 0.0482
